PTHR1 agonist – agonists of human PTHR1 parathyroid hormone receptor; AID 743266; Potency, µM (titrated, usually from 115 µM), without a hit: top-dose activation, actives largely listed as activators; hit rate 0.075% among 410,000; Q03431; HEK293 GP2 PTHR1 cells, GloSensor cAMP luminescence, 1 h; also: nearly all actives have a fitted effect of over 55% in size
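HEK-293-derived GP2 cells expressing PTHR1 and a GloSensor cAMP reporter, 3,000/well, plated overnight, given luciferin plus IBMX (each 0.5 mM as added) for 1 h at 37 °C, then compound for 1 h at 37 °C. Luminescence was read after 15 min at room temperature.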
GLP-1R inv ag – inverse agonists of human GLP-1 receptor. P43220. HEK293 GLP-1R CRE-luciferase, luminescence, 24 h; GLP-1R form is constitutively active. Potency, µM (top dose mostly 38.3 µM), for the others: at the top dose activity change, negative = inhibition, most hits filed as inhibitors. hit rate 1.6% among 410,000; also: % is scaled to controls: 0 for no effect and ±100 for the full control effect; nearly all actives have a fitted effect of over 55% in size
Target sequence (P43220 whole entry, looked up): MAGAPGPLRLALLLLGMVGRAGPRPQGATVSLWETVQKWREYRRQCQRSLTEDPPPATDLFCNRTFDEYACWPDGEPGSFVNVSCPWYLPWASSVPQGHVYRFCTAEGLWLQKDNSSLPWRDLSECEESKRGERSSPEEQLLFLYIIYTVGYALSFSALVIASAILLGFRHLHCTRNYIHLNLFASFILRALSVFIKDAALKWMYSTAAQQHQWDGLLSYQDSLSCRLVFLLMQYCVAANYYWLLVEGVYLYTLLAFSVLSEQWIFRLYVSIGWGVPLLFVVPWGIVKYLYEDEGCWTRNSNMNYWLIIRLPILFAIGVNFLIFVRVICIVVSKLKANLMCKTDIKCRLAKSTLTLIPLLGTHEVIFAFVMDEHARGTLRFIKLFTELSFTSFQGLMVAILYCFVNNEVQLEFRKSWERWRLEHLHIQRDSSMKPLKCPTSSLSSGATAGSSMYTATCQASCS
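Inverse agonism was detected as reduced cAMP-driven luciferase luminescence after 24 h compound treatment. The cells were HEK293 clones expressing constitutively active human GLP-1R with the reporter. Reporter-only and GPR119 cell lines served as counterscreen controls.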
HEK293 tox – cytotoxicity counter-screen for GLP-1 receptor inverse agonists. hit rate 0.13% among 410,000. Potency, µM (doses to about 38.3 µM), for the others: at the top dose activity change, negative = inhibition, actives largely listed as inhibitors. HEK293 cAMP-luciferase reporter cells, luminescence, 24 h;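 also: loss of luciferase light is scored as toxicity; % is scaled to controls: 0 for no effect and ±100 for the full control effect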
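Step one: seed cells (200 cells/uL, DMEM with 10% Nu serum, 1% pen-strep). Step two: 12-hour incubation at 37 deg C. Step three: pin 23 nL compound, incubate 24 hr. Step four: add luciferase reagent, read luminescence 12 min later.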
GLP-1R agonist – activates the human GLP-1 receptor; hit rate 0.007% among 380,000; P43220; HEK293 GLP-1R CRE-luciferase, luminescence, 4-6 h; cells express a hypersensitive GLP-1R form; Potency, µM (top dose mostly 45.6 µM), for the others: at the top dose activation, most hits filed as activators; AID 624172; also: % of control where 0% means no effect
* marks the source's active call; other numbers are inactive results; i = inactive; ? = inconclusive; . = not tested or not shown; [ ] = another dose, or the depositor's remark. Sampled rows, rich in hits. Any-hit rate of the full collection: about 1.7%. Calls follow the shape of the dose curve; as a rule, active = well fitted curve in the direction sought with a large enough effect; inconclusive = small, poorly fitted or top-dose-only effect, or another doubt; inactive = no such curve, though single readings can be large; an effect the other way counts as inactive or inconclusive. Potency is read from the fitted curve at half-maximal effect.

SMILES	PTHR1 agonist	GLP-1R inv ag	HEK293 tox	GLP-1R agonist
CC(C)C[C@H](NC(=O)c1[nH]cnc1C(=O)N[C@@H](Cc1ccccc1)C(=O)OC(C)(C)C)C(=O)OCc1ccccc1	-35%	?	-5%	6%
Cc1ccc(C(c2nnnn2Cc2ccccc2)N2CCN(Cc3ccccc3)CC2)cc1 (centres undefined)	i	10µM*	-25%	-9%
COc1ccc(CC(=O)NC(c2ccccc2)c2ccc(C)cc2)c(OC)c1 (centres undefined)	-7%	8.9µM*	-18%	20%
COc1ccc2c(Sc3ccccc3)c(C(=O)NCCCN3CCCCC3)[nH]c2c1	i	?	-27%	.
CC1CC(C)CN(C(=O)C(C)N2CCN(S(=O)(=O)c3ccc(C(F)(F)F)cc3)CC2)C1 (centres undefined)	-30%	10µM*	-5%	4%
O=C(Nc1cccc(Cl)c1)c1ccc2c(c1)CCN2S(=O)(=O)c1ccccc1	-17%	2.5µM*	-7%	.
O=C(Nc1ccccc1)c1ccc2c(c1)CCN2S(=O)(=O)c1ccccc1	-10%	?	0%	-9%
Fc1ccc(C(c2ccc(F)cc2)N2CCN(CC=Cc3ccccc3)CC2)cc1	.	.	.	-5%
Cc1ccc([C@@H]2CC=C(C(=O)O)[C@H](c3ccc(Br)cc3)N2S(=O)(=O)c2ccccc2C)cc1	-35%	11µM*	-11%	-1%
CCN(CC)CCCNC(=O)c1oc2ccc(S(=O)(=O)N3CC(C)CC(C)C3)cc2c1C (centres undefined)	i	1.4µM*	?	12%
O=C(Oc1cccc2cccnc12)c1ccc(N2C(=O)C3C4CCC(C4)C3C2=O)cc1 (centres undefined)	-15%	2.8µM*	3.2µM*	0%
Cc1cc(C(=O)NCCN2CCN(c3cccc(Cl)c3)CC2)n(-c2ccccc2)n1	-16%	6.3µM*	-25%	-5%
Cc1cc(N2CCN(C)CC2)nc2ccc(NC(=S)NCCCN3CCc4ccccc4C3)cc12	-22%	?	4.5µM*	22%
CCc1ccc(C(=O)NNc2ccc(Cl)cc2)cc1	-19%	1µM*	?	-3%
Oc1ccc2ccccc2c1N=Nc1ccccn1	i	?	2.5µM*	?
CCOc1cc(/C=C2\CN(CC)C/C(=C\c3ccc(O)c(OCC)c3)C2=O)ccc1O	-21%	10µM*	-1%	-5%
COc1cccc(C(=O)Nn2c(-c3cccs3)nc3ccccc3c2=O)c1OC	-12%	-30%	-9%	10%
COc1cccc(NC(=O)CN(C)C(=O)c2cccc(S(=O)(=O)N3CC4(C)CC3CC(C)(C)C4)c2)c1 (centres undefined)	i	2%	2%	9%
O=C(c1ccc2c(c1)N(Cc1ccc(F)cc1)C(=O)c1ccccc1S2=O)N1CCC(Cc2ccccc2)CC1 (centres undefined)	-13%	?	-9%	-6%
Cc1ccc(CC#N)c(-c2c(CC#N)ccc(C)c2C)c1C	-27%	?	6%	13%
Cc1ccc(-n2nnnc2SCC(=O)NC2CCCc3ccccc32)c(C)c1 (centres undefined)	-45%	10µM*	-8%	9%
O=C(Nc1nc2cc3c(cc2s1)OCCO3)c1cccc(N2C(=O)CCC2=O)c1	-95%	?	1%	-2%
Cc1ccc(C(=O)NCC(c2ccco2)N2CCc3ccccc32)cc1 (centres undefined)	-7%	10µM*	8%	-2%
COc1ccc(-c2csc(NC(=O)C3CCN(c4ncnc5sc(C)c(C)c45)CC3)n2)cc1OC	-30%	7.1µM*	?	10%
COc1ccc(S[C@@H](CCN2CC[C@H](NC(=O)OCc3ccccc3)CCC2=O)c2ccccc2)cc1	-53%	3.2µM*	-3%	-3%
SMILES	PTHR1 agonist	GLP-1R inv ag	HEK293 tox	GLP-1R agonist
Cc1ccc(-n2ncc3c(N(C)Cc4ccccc4)ncnc32)cc1	-96%	-9%	3%	.
CC(C)Cn1c(CNC(=O)c2ccccc2)nc2ccccc21	-50%	14µM*	-11%	3%
O=C1C=CC(=O)N1CCNc1ncc(C(F)(F)F)cc1Cl	-29%	11µM*	?	6%
CC1CCCN(S(=O)(=O)c2ccc(NC(=O)CN3CCCCC3)cc2)C1 (centres undefined)	17%	22µM*	1%	18%
Fc1ccc(NC(=S)NC2CCN(Cc3ccccc3)CC2)cc1	-6%	?	-49%	2%
CCOc1cc(OCC)c(C(=O)CCC(=O)O)cc1OCC	.	.	.	6%
CCc1cccc(NC(=O)c2ccc3c(c2)c(C)c(C)n3Cc2ccc(F)cc2)c1	i	10µM*	-19%	.
O=C(CCSCc1cccc(Cl)c1)N1CCN(c2ccc(Cl)cc2)CC1	-18%	?	7%	.
CCOc1ccc(OCC)c(NS(=O)(=O)c2c(C(=O)N3CCC(C)CC3)c(C)n(C)c2C)c1	-7%	1%	-17%	.
Cc1ccc(-c2cn3nc(N4CCCC(C(=O)NCc5ccc(F)cc5)C4)sc3n2)cc1 (centres undefined)	-25%	-10%	-4%	.
Oc1ccccc1N1CCN(c2ncnc3scc(-c4ccc(F)cc4)c23)CC1	-13%	?	-8%	9%
Cc1cc(Nc2cccc(Cl)c2)nc2ccc(NC(=O)c3cncc(Br)c3)cc12	-20%	2µM*	?	-5%
N#CC(=C1NC(=O)c2ccccc21)c1nc2ccccc2n1CCO	i	10µM*	-25%	13%
CN(C)CCCN1C(=O)c2cccc3cccc(c23)C1=O	i	-16%	?	-9%
CCC(C)C(=O)N1c2ccccc2C(=C2SC(C(=O)OC)=C(C(=O)OC)S2)C(=S)C1(C)C (centres undefined)	-83%	10µM*	10%	-1%
COc1ccc(/C=N/OCC(=O)NCC(C)C)c(OC)c1	-11%	-6%	1%	0%
O=C1CSC2(C(=O)N(Cc3ccccc3F)c3ccccc32)N1c1cccc(C(F)(F)F)c1 (centres undefined)	-21%	?	5%	3%
O=C(CSc1cn(CC(=O)N2CCCCC2)c2ccccc12)NCc1ccccc1	i	-28%	-11%	.
C=CCNC(=O)c1c(CSc2ccccc2)noc1C(=O)NCc1ccccc1	i	-5%	4%	-1%
Cc1ccc2[nH]c3c(c2c1)CCCC3=O	-7%	15%	2%	2%
CC(C)c1ccc(Nc2ncnc3c2nc2n3CCCC2)cc1	-34%	-18%	2%	.
CCc1ccc(NC(=O)c2cnn(-c3c(C)cccc3C)c2C2CCNCC2)cc1	-4%	?	-23%	-4%
O=C(CSc1nc2c([nH]c3ccccc32)c(=O)n1-c1ccccc1F)Nc1cccc(C(F)(F)F)c1	-14%	11µM*	-22%	3%
Cc1cccc2c1-c1sc(C(=O)N3CCN(c4ccccc4)CC3)cc1CO2	-8%	-9%	-1%	.
CCc1ccc(-c2cc(C)no2)cc1S(=O)(=O)NC(C)Cc1ccco1 (centres undefined)	-9%	3.5µM*	-9%	28%
CCC/C(=C1/c2ccccc2C(=O)N1c1ccccc1)c1ccc(O[C@@H]2CCCCO2)cc1	i	13µM*	2%	-6%
CCOC(=O)CC1(NC(=O)c2cc(COc3ccc(F)c(F)c3)on2)CCCCC1	-35%	10µM*	6%	17%
CCc1cccc(CC)c1NC(=O)c1c(C)oc2ccc(O)c(CN3CCN(C)CC3)c12	i	-9%	2%	.

Source: PubChem
